Source: PubChem BioAssay AID1159580 (chemical genetic matrix, 2015)
Several values for one entry are separate records, joined by “and”; a condition that tells them apart may be missing. Equal entries are not always repeated. The whole screen tested about 5,500 compounds, of which about 2,000 (36%) were called active. Another 18% or so got no clear call; they are omitted. No stated cut-off is given here; in the data, active means normalized growth mostly below about 0.91 (no sharp cut-off); inconclusive means no clear call, values can overlap the other calls; inactive means mostly above about 0.92. Some of the results follow.

Experiment: chemical genetic growth profiling, strain panel (AID 1159580);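 further: tested at 20 µM; growth read once vehicle control cultures reached saturation at 30 °C; 1 = growth at the plate median or of vehicle wells; lower values mean less growth of the strain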
Settings: S. cerevisiae deletion strains, growth OD
[1] = locus YAL013W, strain DEP1, hits give low values
[2] = locus YBR229C, strain ROT2, hits give low values
[3] = locus YDL101C, strain DUN1, hits give low values
[4] = locus YDR150W, strain NUM1, hits give low values
[5] = locus YEL061C, strain CIN8, hits give low values
[6] = locus YGR078C, strain PAC10, hits give low values
[7] = locus YHR030C, strain SLT2, hits give low values
[8] = locus YJR043C, strain POL32, hits give low values
[9] = locus YJR075W, strain HOC1, hits give low values
[10] = locus YLR039C, strain RIC1, hits give low values
[11] = locus YLR262C, strain YPT6, hits give low values
[12] = locus YNL322C, strain KRE1, hits give low values
[13] = locus YOL006C, strain TOP1, hits give low values
[14] = locus YPL241C, strain CIN2, hits give low values

Measured: normalized growth

CC(=O)Nc1cc([As](=O)(O)O)ccc1O
inactive: [1] 0.996 | locus YAL021C, strain ccr4, hits give low values 1.01 | locus YAL026C, strain drs2, hits give low values 1.01 | locus YAL030W, strain snc1, hits give low values 1.01 | locus YBL061C, strain skt5, hits give low values 1 | locus YBR009C, strain hhf1, hits give low values 1.01 | locus YBR021W, strain FUR4, hits give low values 1.05 | locus YBR023C, strain chs3, hits give low values 1.01 | locus YBR171W, strain sec66, hits give low values 1.01 | [2] 1.01 | locus YBR231C, strain swc5, hits give low values 1.01 | locus YBR279W, strain paf1, hits give low values 0.999 | locus YCL011C, strain gbp2, hits give low values 1.02 | locus YCL016C, strain dcc1, hits give low values 0.994 | locus YCL029C, strain bik1, hits give low values 0.981 | locus YCL061C, strain MRC1, hits give low values 0.995 | locus YCL069W, strain vba3, hits give low values 1.01 | locus YCR088W, strain abp1, hits give low values 1.01 | locus YDL005C, strain med2, hits give low values 1 | locus YDL035C, strain GPR1, hits give low values 0.999 | locus YDL040C, strain nat1, hits give low values 1.01 | locus YDL074C, strain BRE1, hits give low values 0.936 | [3] 0.992 | locus YDL185W, strain tfp1, hits give low values 0.945 | locus YDL192W, strain arf1, hits give low values 0.994 | locus YDR001C, strain nth1, hits give low values 1.02 | locus YDR069C, strain doa4, hits give low values 1.01 | locus YDR101C, strain arx1, hits give low values 0.936 | locus YDR137W, strain rgp1, hits give low values 1.01 | [4] 0.997 | locus YDR159W, strain sac3, hits give low values 0.988 | locus YDR162C, strain NBP2, hits give low values 0.996 | locus YDR195W, strain ref2 0.995 | locus YDR297W, strain sur2, hits give low values 1.01 | locus YDR318W, strain mcm21, hits give low values 1 | locus YDR334W, strain swr1, hits give low values 1.02 | locus YDR335W, strain msn5, hits give low values 1.01 | locus YDR388W, hits give low values 0.997 | locus YDR392W, strain spt3, hits give low values 0.905 | locus YDR502C, strain sam2, hits give low values 1.02 | locus YEL003W, strain gim4, hits give low values 1.01 | locus YEL037C, strain rad23, hits give low values 1.01 | locus YEL061C, strain CIN8 (second series), hits give low values 1.02 | [5] 1 | locus YER015W, strain faa2, hits give low values 0.998 | locus YER016W, strain bim1, hits give low values 1.01 | locus YER110C, hits give low values 0.983 | locus YER111C, strain swi4, hits give low values 1 | locus YER155C, strain BEM2 (second series), hits give low values 0.982 | locus YER155C, strain BEM2, hits give low values 1.01 | locus YER167W, strain BCK2, hits give low values 0.996 | locus YFR010W, strain ubp6, hits give low values 1.03 | locus YGL078C, strain dbp3, hits give low values 0.985 | locus YGL086W, strain mad1, hits give low values 0.996 | locus YGL167C, strain pmr1, hits give low values 1.01 | locus YGL173C, strain kem1, hits give low values 1.01 | locus YGL227W, strain vid30, hits give low values 1.01 | locus YGL240W, strain doc1, hits give low values 0.978 | locus YGL248W, strain PDE1, hits give low values 1.01 | locus YGL253W, strain hxk2, hits give low values 1.02 | [6] 1 | locus YGR135W, strain pre9, hits give low values 1.01 | locus YGR252W, strain gcn5, hits give low values 1.11 | locus YHR013C, strain ard1, hits give low values 0.997 | locus YHR027C, strain rpn1, hits give low values 1.02 | [7] 0.981 and 1.03 | locus YHR079C, strain IRE1 (second series), hits give low values 0.983 | locus YHR079C, strain IRE1, hits give low values 1.01 | locus YHR094C, strain hxt1, hits give low values 0.996 | locus YHR129C, strain ARP1, hits give low values 0.985 | locus YHR142W, strain chs7, hits give low values 1.03 | locus YHR200W, strain rpn10, hits give low values 0.991 | locus YIL066C, strain RNR3, hits give low values 0.998 | locus YIL073C, strain SPO22, hits give low values 0.99 | locus YIL125W, strain kgd1, hits give low values 0.985 | locus YIR030C, strain dcg1, hits give low values 0.992 | locus YJL092W, strain hpr5, hits give low values 1 | locus YJL095W, strain BCK1 (second series), hits give low values 1.03 | locus YJL095W, strain BCK1, hits give low values 1.03 and 1.02 | locus YJL115W, strain asf1, hits give low values 1.01 | locus YJL129C, strain trk1, hits give low values 1.01 | locus YJL134W, strain LCB3, hits give low values 0.997 | locus YJL154C, strain vps35, hits give low values 1.01 | locus YJL164C, strain tpk1, hits give low values 1 | locus YJL166W, strain qcr8, hits give low values 0.999 | locus YJL168C, strain set2, hits give low values 0.932 | locus YJL187C, strain SWE1 (second series), hits give low values 0.995 | locus YJL187C, strain SWE1, hits give low values 1.04 | [8] 0.997 | locus YJR066W, strain TOR1, hits give low values 0.961 | [9] 0.983 | locus YKL009W, strain mrt4, hits give low values 0.956 | locus YKL068W, hits give low values 0.986 | locus YKL085W, strain MDH1 (second series), hits give low values 0.982 | locus YKL085W, strain MDH1, hits give low values 0.982 | locus YKL160W, strain elf1, hits give low values 0.981 | locus YKR001C, strain vps1, hits give low values 0.999 | locus YKR026C, strain gcn3, hits give low values 1 | locus YKR091W, strain srl3, hits give low values 1.01 | locus YLL001W, strain dnm1, hits give low values 0.99 | locus YLL026W, hits give low values 1 | locus YLL041C, strain sdh2, hits give low values 1 | locus YLR027C, strain aat2, hits give low values 1 | [10] 1.01 | locus YLR058C, strain SHM2, hits give low values 0.994 | locus YLR102C, strain apc9, hits give low values 0.984 | locus YLR113W, strain HOG1, hits give low values 1.01 | locus YLR221C, strain rsa3, hits give low values 1.02 | locus YLR258W, strain gsy2, hits give low values 0.998 | locus YLR262C, strain YPT6 (second series), hits give low values 0.999 | [11] 1.01 | locus YLR268W, strain sec22, hits give low values 0.964 | locus YLR320W, strain mms22, hits give low values 0.995 | locus YLR330W, strain CHS5, hits give low values 1 | locus YLR342W, strain FKS1 (second series), hits give low values 1.01 | locus YLR342W, strain FKS1, hits give low values 1.01 | locus YLR357W, strain rsc2, hits give low values 1 | locus YLR370C, strain arc18, hits give low values 1.01 | locus YLR371W, strain rom2, hits give low values 0.984 | locus YLR384C, strain iki3, hits give low values 0.998 | locus YLR418C, strain cdc73, hits give low values 0.997 | locus YML016C, strain PPZ1, hits give low values 0.995 | locus YML032C, strain rad52, hits give low values 1.03 | locus YML120C, strain ndi1, hits give low values 1.01 | locus YML124C, strain tub3, hits give low values 0.981 | locus YMR058W, strain fet3, hits give low values 1.01 | locus YMR078C, strain ctf18, hits give low values 0.976 | locus YMR125W, strain sto1, hits give low values 1 | locus YMR129W, hits give low values 1.01 | locus YMR205C, strain PFK2, hits give low values 0.994 | locus YMR223W, strain ubp8, hits give low values 1.01 | locus YMR231W, strain pep5, hits give low values 0.996 | locus YMR307W, strain GAS1, hits give low values 1.17 | locus YNL067W, strain RPL9B, hits give low values 0.983 | locus YNL071W, strain lat1, hits give low values 1.01 | locus YNL183C, strain NPR1, hits give low values 0.973 | locus YNL209W, strain ssb2, hits give low values 1.01 | locus YNL233W, strain BNI4, hits give low values 1.01 | locus YNL248C, strain rpa49, hits give low values 0.987 | locus YNL250W, strain rad50, hits give low values 0.976 | locus YNL271C, strain bni1, hits give low values 0.983 | locus YNL298W, strain CLA4, hits give low values 1 | locus YNL307C, strain MCK1, hits give low values 0.981 | locus YNL322C, strain KRE1 (second series), hits give low values 0.992 | [12] 1 | locus YNR049C, strain mso1, hits give low values 1.01 | locus YNR052C, strain pop2, hits give low values 1 | [13] 0.999 | locus YOL012C, strain htz1 0.886 | locus YOL147C, strain pex11, hits give low values 0.995 | locus YOR001W, strain rrp6, hits give low values 0.989 | locus YOR061W, strain CKA2, hits give low values 0.993 | locus YOR069W, strain VPS5, hits give low values 0.998 | locus YOR070C, strain gyp1, hits give low values 1 | locus YOR080W, strain dia2, hits give low values 1 | locus YOR083W, strain WHI5, hits give low values 0.978 | locus YOR106W, strain vam3, hits give low values 0.99 | locus YOR136W, strain idh2, hits give low values 0.974 | locus YOR144C, strain elg1, hits give low values 0.992 | locus YOR184W, strain ser1, hits give low values 0.988 | locus YOR231W, strain MKK1, hits give low values 1 | locus YOR265W, strain rbl2, hits give low values 0.998 | locus YOR270C, strain vph1, hits give low values 1.05 | locus YOR290C, strain snf2, hits give low values 0.993 | locus YOR316C, strain cot1, hits give low values 0.985 | locus YPL051W, strain arl3, hits give low values 1 | locus YPL078C, strain atp4, hits give low values 0.982 | locus YPL106C, strain sse1, hits give low values 0.985 | locus YPL240C, strain hsp82, hits give low values 0.998 | [14] 1 | locus YPL256C, strain CLN2, hits give low values 1.03 | locus YPR119W, strain clb2, hits give low values 0.983 | locus YPR141C, strain kar3, hits give low values 0.988 | locus YPR163C, strain tif3, hits give low values 0.997 | locus YPR167C, strain met16, hits give low values 0.994 | strain wtn01, hits give low values 0.964

O=[N+]([O-])c1ccc2nsnc2c1
inactive: [4] 0.825 | locus YGR229C, strain SMI1, hits give low values 0.979 | [10] 0.795 | [11] 0.83 | [12] 0.999
active: [1] 0.836 | [2] 0.643 | [3] 0.583 | [5] 0.626 | [6] 0.699 | [7] 0.109 | locus YHR087W, strain rtc3, hits give low values 0.649 | [8] 0.828 | [9] 0.55 | locus YKL190W, strain CNB1, hits give low values 0.604 | locus YLR058C, strain SHM2 (second series), hits give low values 0.824 | locus YLR085C, strain ARP6, hits give low values 0.227 | locus YML094W, strain GIM5, hits give low values 0.533 | locus YMR219W, strain ESC1, hits give low values 0.833 | locus YMR263W, strain SAP30, hits give low values 0.8 | locus YNL128W, strain TEP1, hits give low values 0.304 | locus YNL153C, strain GIM3, hits give low values 0.738 | locus YNL298W, strain CLA4 (second series), hits give low values 0.361 | locus YNR030W, strain Alg12, hits give low values 0.534 | [13] 0.496 | locus YPL055C, strain LGE1, hits give low values 0.805 | [14] 0.286 | locus YPR135W, strain CTF4, hits give low values 0.233
